# Unmarked numbers belong to inactive results. How the calls were made is not given here.
# Molecular target: Pantothenate synthetase (Mycobacterium tuberculosis (strain ATCC 25618 / H37Rv)) (UniProt P9WIL5)
# Assay: Coupled enzyme confirmation of inhibitors against recombinant Mtb PanC (AID 375);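 further: 0% = full reaction with vehicle and 100% = no enzyme background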
# Conditions: coupled enzyme assay; at 10 µM, active compounds read high
# Pantothenate synthetase (Mycobacterium tuberculosis (strain ATCC 25618 / H37Rv)), sequence (P9WIL5 whole entry, looked up): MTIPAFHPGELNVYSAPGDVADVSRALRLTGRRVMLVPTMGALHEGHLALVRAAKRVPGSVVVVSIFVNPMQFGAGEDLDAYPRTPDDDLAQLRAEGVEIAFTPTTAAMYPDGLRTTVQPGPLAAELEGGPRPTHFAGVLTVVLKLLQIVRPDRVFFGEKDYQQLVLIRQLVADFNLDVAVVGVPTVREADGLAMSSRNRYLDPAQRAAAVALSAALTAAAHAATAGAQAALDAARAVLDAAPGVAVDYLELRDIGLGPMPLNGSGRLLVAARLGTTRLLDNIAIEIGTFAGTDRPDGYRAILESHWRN
row,Compound,inhibition
1,O=C(Nc1cnn(C23CC4CC(CC(C4)C2)C3)c1)c1cnn2c(C(F)(F)F)cc(-c3ccco3)nc12,0%
2,COc1ccccc1C(=O)Nc1ccc(N2CCN(S(C)(=O)=O)CC2)cc1,0%
3,Cc1c(CNCc2cccs2)c(C(=O)O)c(C)n1Cc1ccccc1,0%
4,O=C(Cn1c(-c2cncs2)nc2ccccc21)NC1CCCC1,0%
5,O=C(CN(C(=O)CCC(=O)Nc1nccs1)c1ccccc1F)NCC1CCCO1 (stereo not drawn),2%
6,COCCOC(=O)c1cc(C(=O)c2cc(F)ccc2O)coc1=N,2%
7,CN1CCCN(CC(O)COCc2cccs2)CC1 (stereo not drawn),0%
8,Cc1cc(C(=O)N2CCN(c3ncccn3)CC2)cs1,4%
9,CCCSC1=C(C#N)C(c2ccccc2OCC)CC(=O)N1 (stereo not drawn),7%
10,O=C(O)c1ccc(CSc2ncn[nH]2)cc1,1%
11,CC1CN(C(=O)CSc2ncnc3sccc23)CC(C)O1 (stereo not drawn),0%
12,CCOC(=O)c1[nH]cc(-c2ccccc2)c1N1CCOCC1,0%
13,CN(C1CCCCC1)S(=O)(=O)c1ccc(S(=O)(=O)N2CCN(CCC#N)CC2)cc1,6%
14,COc1cccc(NC(=O)CSc2nnc(-c3cccs3)n2C)c1,0%
15,CCN1C(=O)c2cccc3c(NC(=O)c4ccc(S(=O)(=O)N(C)C)cc4)ccc1c23,1%
16,O=C1NC(Cc2c[nH]c3ccccc23)C(=O)N1CCOc1ccccc1 (stereo not drawn),2%
17,Cc1nn(Cc2ccccc2)c2c1C(c1ccncc1)C(C#N)=C(N)O2 (stereo not drawn),0%
18,Cc1ccc(NC(=O)CNc2cccc(C)c2C)c(C)c1,0%
19,CCOC(=O)C1=C(C)NC2=C(C(=O)CC(C)(C)C2)C1c1ccc(N(C)C)cc1 (stereo not drawn),0%
20,O=C(CCN1CCc2ccccc2C1)Nc1ccc2c(c1)OCO2,0%
21,CCCc1cc(Nc2cccc(OC)c2)n2ncnc2n1,0%
22,CC12CN3CC(C)(CN(C1)C3c1cc(Br)ccc1O)C2=O (stereo not drawn),0%
23,COCCN1C(=O)C(=O)/C(=C(/O)c2cccc(S(=O)(=O)N(C)C)c2)C12C(=O)N(C)c1ccccc12 (stereo not drawn),8%

# Reference: PubChem BioAssay
